Screens from PubChem.
TGFb inhibitor – inhibitors of TGF-b signaling; Potency, µM (top dose mostly 46.1 µM), for the others: at the highest dose activity, negative = inhibition, hits mostly inhibitors; HepG2 CAGA-GFP TGF-b/SMAD3 reporter, GFP fluorescence, 18 h; TGF-beta stimulated, 500 pg/mL final; 410,000 tested, 1.2% active; further: on the % scale 0 is the no-effect control and ±100 the full control effect; nearly all actives have a fitted effect of over 65% in size
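GFP signal (ex488/em500-530) from TGF-beta-stimulated HEPG2 CAGA-GFP cells, 500 pg/mL final, 18 h at 37 degrees C in DMEM plus 1% FBS, normalized to unstimulated and DMSO-stimulated controls.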
Gal4-VP16 FLuc – counter-screen for ROR gamma inhibitors: Gal4-VP16 reporter. AID 2546. Drosophila S2 Gal4-VP16 UAS-luciferase, luminescence, 20 h. 310,000 tested, 3.5% active. Potency, µM (doses to about 53.6 µM), for the others: at the highest dose activity, negative = inhibition, usual class: inhibitors;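 further: Gal4-VP16 expression switched on by copper sulfate through the metallothionein promoter; on the % scale 0 is the no-effect control and ±100 the full control effect; nearly all actives have a fitted effect of over 50% in size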
HepG2 viability – HepG2 cytotoxicity, counter-screen for TGF-b inhibitors; HepG2 CAGA-GFP viability, ATP luminescence, 18 h; Potency, µM (titrated, usually from 46.1 µM), without a hit: at the top dose activity change, negative = cytotoxicity, actives largely listed as cytotoxic; 410,000 tested, 0.76% active; AID 588856
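CellTiter-Glo luminescence gave cytotoxicity after 18 hours at 37 degrees C. The cells were HepG2 CAGA-GFP in 1% FBS DMEM, stimulated with 500 pg/mL TGF-beta after compound addition. %Activity was normalised to no-cell wells (complete cell-killing) and DMSO (no toxicity), and curves were fitted and classified.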
RORg inh – blocks mouse ROR gamma transcriptional activity; P51450; 310,000 tested, 5.4% active; Potency, µM (titrated, usually from 53.6 µM), for the others: at the top dose activity change, negative = inhibition, usual class: inhibitors; Drosophila S2 Gal4-RORgamma UAS-luciferase reporter, 20 h; further: on the % scale 0 is the no-effect control and ±100 the full control effect; nearly all actives have a fitted effect of over 60% in size
Target sequence (P51450 whole entry, looked up, the tested form may be a part): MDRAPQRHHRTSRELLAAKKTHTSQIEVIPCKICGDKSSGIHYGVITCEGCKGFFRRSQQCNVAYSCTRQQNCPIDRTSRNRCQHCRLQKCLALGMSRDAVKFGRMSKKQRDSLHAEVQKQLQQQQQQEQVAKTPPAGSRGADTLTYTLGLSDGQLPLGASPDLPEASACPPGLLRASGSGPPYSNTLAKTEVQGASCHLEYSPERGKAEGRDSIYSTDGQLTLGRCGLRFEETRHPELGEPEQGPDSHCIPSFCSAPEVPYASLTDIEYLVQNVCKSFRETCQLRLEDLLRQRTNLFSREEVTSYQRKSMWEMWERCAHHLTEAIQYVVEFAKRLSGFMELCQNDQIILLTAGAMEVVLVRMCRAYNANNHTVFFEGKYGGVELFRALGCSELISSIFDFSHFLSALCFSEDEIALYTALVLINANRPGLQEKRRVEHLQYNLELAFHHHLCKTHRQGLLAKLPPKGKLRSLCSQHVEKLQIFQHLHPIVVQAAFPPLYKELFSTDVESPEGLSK
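Using a luciferase readout, inhibitors were identified by reduced reporter activity in Drosophila cells coexpressing a copper-inducible Gal4–ROR gamma fusion and UAS-driven Photinus luciferase, incubated 20 hr after 700 uM copper sulfate.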
S2 tox – viability counter-screen for ATXN expression inhibitors. S2 cells (HEK-293 line with an ATXN2-luciferase reporter) viability, CellTiter-Fluor protease fluorescence, 24 h. Potency, µM (series often up to 56.7 µM), usual class: cytotoxic. 400,000 tested, 0.49% active. AID 651635; further: nearly all actives have a fitted effect of over 40% in size
ATXN2 expr inh – ATXN2 expression inhibition. AID 1745845. HEK-293 ATXN2-luciferase reporter, luminescence, 24 h. 360,000 tested, 0.72% active. Potency, µM (top dose mostly 57 µM), without a hit: at the highest dose activity change, negative = inhibition, usual class: inhibitors; further: on the % scale 0 is the no-effect control and ±100 the full control effect; nearly all actives have a fitted effect of over 55% in size
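qHTS (up to 57 uM final) was run with 24 h compound exposure of reporter cells at 37 °C. Each well was multiplexed: SteadyGlo luminescence measured ATXN2-luciferase expression after a fluorogenic Gly-Phe-AFC viability readout (25 uM final).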
An asterisk follows results filed as active; i = inactive; ? = inconclusive; · = not tested or not shown; ! = a repeat was not active; [ ] = dose if it differs, or a comment. Compounds with a hit are over-represented: about 6.1% of the library has one in this group of screens. The call rests on the fitted dose curve; in most records, active means well fitted curve in the direction sought with a large enough effect; inconclusive means small, poorly fitted or top-dose-only effect, or another doubt; inactive means no such curve, though single readings can be large; an effect the other way counts as inactive or inconclusive. Potency means the concentration at half of the fitted maximal effect.

SMILES	TGFb inhibitor	Gal4-VP16 FLuc	HepG2 viability	RORg inh	S2 tox	ATXN2 expr inh
CCOc1ccccc1C(=O)N/N=C/c1cccc2cccnc12	?	?	-8%	5µM*	i	-24%
O=C(O)c1ccc(S(=O)(=O)NC2CCCc3ccccc32)cc1 (configuration not stated)	2%	-9%	-6%	20%	i	-9%
CCCCOc1ccc(C(C)NC(=O)CN2C(=O)CSc3ccc(S(=O)(=O)N4CCOCC4)cc32)cc1 (configuration not stated)	?	·	-37%	·	·	·
O=c1[nH][nH]c(=S)n1C1CCCCC1	3%	?	-2%	11µM*	i	-9%
Nc1ncnc2c1ncn2CCOc1ccccc1	?	15%	-25%	12%	i	13%
COc1ccccc1CNC(=O)Cn1nc(C)n2cccc2c1=O	33%	·	1%	·	·	·
Cc1cc(NC(=O)c2cc(C(C)(C)C)oc2C)no1	-46%	-15%	-34%	13µM*	i	·
CCOc1ccc(-c2cn(-c3ccccc3OC)c(=S)[nH]2)cc1	0%	8.9µM*	5%	3.5µM*	?	-5%
Cc1oc(-c2ccccc2Cl)nc1CSCC(=O)NC1CC1	36%	-3%	-4%	-4%	i	5%
Cc1onc(-c2ccccc2)c1C(=O)Oc1cccnc1	-8%	-6%	-13%	7.9µM*	·	·
CCOc1ccc(NS(=O)(=O)c2ccc3[nH]c4c(c3c2)CCCC4)cc1	11µM*	·	11µM*	·	?	?
CC(=O)Nc1sc2c(c1-c1nc3ccccc3s1)CCN(C(C)C)C2	?	11µM*	-29%	8.9µM*	?	5.3µM*
O=C(/C=C/c1c[nH]c2ccccc12)c1cccc2ccccc12	?	?	-77%	5µM*	i	-6%
CCNc1ncc2nc(-c3ccc(F)cc3)c(=O)n(C[C@H]3CCCO3)c2n1	·	7%	·	1%	·	·
CCOC(=O)N1CCC(Nc2cc(C)nc3c(-c4ccccc4OC)c(C)nn23)CC1	-27%	-1%	-41%	?	i	?
CCCCCCCCCCCCCCCC(=O)O[C@@H]1CC(C)=C(/C=C/C(C)=C/C=C/C(C)=C/C=C/C=C(C)/C=C/C=C(C)/C=C/C2=C(C)C[C@@H](OC(=O)CCCCCCCCCCCCCCC)CC2(C)C)C(C)(C)C1	·	·	·	·	i	·
CC(NC(=S)Nc1ccccc1C(F)(F)F)C1CC2CCC1C2 (configuration not stated)	18%	10µM*	0%	3.2µM*	i	-4%
Cc1cnc(C)c(-c2cc(F)cc3c2OC(CNC(=O)Cc2ccccc2C)C3)n1 (configuration not stated)	·	·	·	·	i	·
CC(C)CC1NC(=S)N(Cc2ccccc2)C1=O (configuration not stated)	5µM*	-16%	-38%	?	?	·
Cc1ccc(-c2cc(C(=O)N3CCc4ccccc4C3)[nH]n2)cc1C	12%	-4%	-4%	1µM*	i	·
COc1cccc(N2CCN(C(=S)NCCc3ccccc3)CC2)c1	1%	?	-21%	25µM*	i	0%
C=CCn1c(C)cc(C(=O)Cn2nc(C(=O)O)c3ccccc3c2=O)c1C	11%	?	-13%	16µM*	?	-5%
CCc1cccc(NC(=O)CN(c2ccc(C)cc2)S(=O)(=O)c2cccs2)c1	-11%	·	-31%	·	?	-17%
CCC1=NN(C(=O)COc2ccccc2C)C(O)(c2ccncc2)C1 (configuration not stated)	10%	?	3%	4µM*	i	-2%
CNC(=O)[C@@H]1C[C@H](Sc2nc3ccccc3[nH]2)CN1Cc1ccccc1C(F)(F)F	·	·	·	·	i	·
SMILES	TGFb inhibitor	Gal4-VP16 FLuc	HepG2 viability	RORg inh	S2 tox	ATXN2 expr inh
COc1ccc(OC)c(NC(=O)C(C)n2nc(C)c3c(C)n(-c4ccccc4)nc3c2=O)c1 (configuration not stated)	-8%	·	-22%	·	i	-20%
CCC(=O)NC(=S)Nc1ccc(-c2nc3ccc(C)cc3s2)cc1	0%	0.89µM*	-6%	1.1µM*	i	55%
O=C(c1ccc(F)c(F)c1)N1CCOc2ccc(CN3CCN(Cc4ccccn4)CC3)cc2C1	·	·	·	·	i	·
O=C(CNC(=S)NC(=O)C1CCCCC1)c1ccccc1	?	?	-29%	7.9µM*	i	55%
Cc1ccc(C(N)=O)cc1Nc1nccc(-c2cn(C(C)C)c3cnccc23)n1	·	·	·	·	·	12µM*
Cc1ccc(C(=O)/C=C/C(=O)c2ccc(C)cc2)cc1	-1%	?	-23%	5µM*	?	?
O=C(c1cc(COc2c(F)cccc2F)on1)N1CCC(c2ccccc2Cl)C1 (configuration not stated)	?	-17%	0%	?	i	-5%[11.3 µM]
COc1ccc2[nH]cc(S(=O)(=O)c3ccc(C)c(C)c3)c(=O)c2c1	-22%	·	-37%	·	i	5%
COCc1cc(=O)n2[nH]c(-c3ccccc3)cc2n1	-17%	2%	-15%	23%	i	15%
COc1ccc(N(C)C(=O)c2nn(-c3ccc(C)cc3)c(=O)n(C)c2=O)c(OC)c1	-7%	·	-1%	·	i	-9%
Cc1ccccc1NC(=S)N(Cc1cccnc1)Cc1ccccc1Cl	-2%	-16%	-29%	2.2µM*	i	-3%
COc1ccc(CCNC(=O)c2cnn(-c3nccc(-c4ccco4)n3)c2C)cc1	·	·	·	·	i	·
O=C(Cn1nc2ccccc2n1)N/N=C/c1cc(Cl)cc([N+](=O)[O-])c1O	-2%	14µM*	5%	1.8µM*	i	?
Clc1ccc(CCNc2nc3ccccc3s2)cc1	4%	2%	-43%	11µM*	i	14%
COCCn1c(C)cc(C(=O)COC(=O)c2ccc[nH]c2=O)c1C	0%	3.5µM*	-1%	4.5µM*	i	0%
Cc1ccc(C(c2sc3nc(-c4ccco4)nn3c2O)N2CCCC2)cc1 (configuration not stated)	-24%	·	-11%	·	i	4%
CCOC(=O)c1c(C)c(-c2ccccc2)n(CC(=O)NCCc2ccc(C)cc2)c1C	?	·	-3%	·	i	11%
COc1ccc(Cc2nnc(SCC(=O)c3ccc(OC)cc3)o2)cc1	-16%	11%	-4%	2%	i	-2%
Cc1cc(Nc2cccc(F)c2)nc(-c2ccccc2O)n1	?	6%	11µM*	?	i	-19%
CC[C@@]1(c2ccccc2)NC(=O)N(C)C1=O	·	-2%	·	-5%[10 µM]	i	7%
